# Source: PubChem BioAssay (Tox21)
# Results filed as inconclusive are left out. Entries that show only a call come without a potency. Active and inactive are the calls of the source. Calls come from the whole dose curve; as a rule, active = well fitted cell-killing curve with a large enough effect in the repeat runs; inconclusive = weak or mixed curves, or effect the other way; inactive = flat fitted curve, though single readings scatter.
# Assay: cAMP Responsive Elements (CRE) small molecule agonists, cell-based qHTS assay: qHTS cell viability counter screen (AID 2060914); note: nearly all actives have a fitted effect of over 50% in size
# Conditions: CRE-bla HEK293T viability, CellTiter-Glo luminescence, 5 h; series mostly up to 92.4 µM
# Procedure, shortened: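 Cytotoxicity counter screen multiplexed with the CRE-bla reporter assay in HEK 293T cells: 3 h compound exposure at 37 °C, followed by CellTiter-Glo luminescence measured in the same wells.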
row,SMILES,Potency
1,N#CCc1ccc(Cl)cc1,inactive
2,O=[N+]([O-])c1cc(C(F)(F)F)c(Cl)c([N+](=O)[O-])c1Cl,inactive
3,O=C1c2ccccc2C(=O)N1SC(Cl)(Cl)Cl,inactive
4,BrC(Br)C(Br)(Br)Br,inactive
5,ClC(Cl)Br,inactive
6,COc1nc(C)nc(NC(=O)NS(=O)(=O)c2ccccc2Cl)n1,inactive
7,CCNc1nc(NC(C)(C)C)nc(SC)n1,inactive
8,O=c1n(Cl)c(=O)n(Cl)c(=O)n1Cl,inactive
9,CCC[N+]1(C)CCCCC1,inactive
10,CC(C)(c1ccccc1)c1cc(-n2nc3ccccc3n2)c(O)c(C(C)(C)c2ccccc2)c1,inactive
11,Clc1ccc(Oc2ccccc2)cc1,inactive
12,CC(Cl)C(=O)O (centres undefined),inactive
13,O=NN1CCNCC1,inactive
14,CCOP(=S)(OCC)Oc1ccc([N+](=O)[O-])cc1,inactive
